The list is not random: actives were taken first. Their share in the collection is about 1.2%.
RXFP1 antagonist: blocks the human relaxin receptor RXFP1; HEK293-RXFP1, relaxin-stimulated cAMP HTRF, 30 min; stronger effect = lower value; 350,000 compounds, 0.59% hits; AID 1259400; activity change, negative = inhibition, % at 57.5 µM;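 active means activity change of -60% or lower, but not beyond a set lower limit; inconclusive means change between -60% and -40%, or beyond the set limit; inactive means change above -40%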; further: on the % scale 0 is the no-effect control and ±100 the full control effect
Target sequence (Q9HBX9 whole entry, looked up): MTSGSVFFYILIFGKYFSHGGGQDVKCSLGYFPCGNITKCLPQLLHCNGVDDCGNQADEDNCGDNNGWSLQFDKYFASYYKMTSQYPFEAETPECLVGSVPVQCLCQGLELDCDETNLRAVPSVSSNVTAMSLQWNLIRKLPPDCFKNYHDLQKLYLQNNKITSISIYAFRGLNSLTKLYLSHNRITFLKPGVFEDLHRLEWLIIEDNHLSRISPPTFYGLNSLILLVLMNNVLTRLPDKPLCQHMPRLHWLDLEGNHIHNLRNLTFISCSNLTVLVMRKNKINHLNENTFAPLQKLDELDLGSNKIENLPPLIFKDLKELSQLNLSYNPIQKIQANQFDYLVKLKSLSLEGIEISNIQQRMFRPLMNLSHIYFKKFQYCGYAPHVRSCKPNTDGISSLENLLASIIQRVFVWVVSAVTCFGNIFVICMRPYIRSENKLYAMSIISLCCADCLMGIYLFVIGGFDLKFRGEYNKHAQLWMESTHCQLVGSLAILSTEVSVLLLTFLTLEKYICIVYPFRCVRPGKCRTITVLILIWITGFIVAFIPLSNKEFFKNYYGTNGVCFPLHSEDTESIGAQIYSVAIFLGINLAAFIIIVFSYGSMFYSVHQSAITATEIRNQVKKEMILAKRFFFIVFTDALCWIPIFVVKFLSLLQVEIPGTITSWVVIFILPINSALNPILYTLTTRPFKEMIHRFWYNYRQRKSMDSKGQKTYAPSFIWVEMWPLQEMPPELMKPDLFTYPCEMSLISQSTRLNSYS
RXFP1 agonist: RXFP1 (human) receptor agonism. AID 2676. Potency, µM (top dose mostly 57.5 µM), for inactives: at the highest dose activation, most hits filed as activators. 370,000 compounds, 0.3% hits. HEK293T-RXFP1 cAMP TR-FRET, 30 min; response scale: percent of porcine relaxin response, buffer zero; active means well fitted activation curve with a large enough effect; inconclusive means small, poorly fitted or top-dose-only effect; further: potency means the concentration at half of the fitted maximal effect; on the % scale 0 is the no-effect control and ±100 the full control effect; nearly all actives have a fitted effect of over 60% in size
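HEK293T cells stably expressing RXFP1 were pretreated with the PDE4 inhibitor Ro 20174, exposed to compounds for 30 min at 37C, lysed, and cAMP was read by TR-FRET. Data normalized to buffer (basal) and 29 nM porcine relaxin (100%).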
gsp antag: gsp mutant antagonism; gsp-mutant cells, cAMP HTRF, 30 min; Potency, µM (titrated, usually from 76.9 µM), inactives show at the top dose activity change, negative = inhibition, hits mostly inhibitors; 340,000 compounds, 0.4% hits; calls by dose curve; cell line not stated here;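 further: intracellular cAMP measured with PDE inhibitor Ro 20-1724 present during compound exposure; potency means the concentration at half of the fitted maximal effect; on the % scale 0 is the no-effect control and ±100 the full control effect; nearly all actives have a fitted effect of over 65% in size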
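HTRF cAMP measurement after 30 min RT detection following 30 min, 37C compound treatment alongside […] (added as 300 uM solution) in G418-selected cells seeded at 2000/well and grown 16–24 h.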
Akt phos inh: inhibitors of Akt phosphorylation | activity change, % for hits at 50 µM | AID 651550 | Neuro2A IGF-stimulated pAkt S473 HTRF, 20 min; stronger effect = lower value | 360,000 compounds, 0.32% hits; in the data active means activity change below about -80%; inconclusive means mostly about -51% to -80%; further: on the % scale 0 is the no-effect control and ±100 the full control effect
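Single-point screen (50 µM final compound) in Neuro2A cells stimulated 20 min with 6 nM IGF at 37 deg C. After lysis, Ser473-phosphorylated Akt read by HTRF (ex 330 nm, em 615/665 nm) as the 665/615 ratio.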
gsp ag: gsp mutant agonism; gsp mutant cells, cAMP HTRF, 30 min; Potency, µM (highest dose often 76.9 µM), without a hit: at the top dose activation (cAMP increase), actives largely listed as activators; 340,000 compounds, 0.13% hits; active means well fitted activation curve with a large enough effect; inconclusive means small, poorly fitted or top-dose-only effect, or another doubt; inactive means no such curve, though single readings can be large or run the other way; cell line not stated here;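 further: phosphodiesterase inhibitor Ro 20-1724 added with compounds to block cAMP breakdown; potency means the concentration at half of the fitted maximal effect; nearly all actives have a fitted effect of over 60% in size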
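Cells in DMEM/10% FBS with G418 were pretreated with compounds in DMSO plus […] (300 uM stock) for 30 min at 37C. cAMP was measured by HTRF (cAMP-d2 plus anti-cAMP antibody-K) after 30 min at room temperature.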
Numbers without * were called inactive; i = inactive; ? = inconclusive; · = no result shown; ! = not confirmed by another sample; [ ] = another dose, or the depositor's remark.

SMILES	RXFP1 antagonist	RXFP1 agonist	gsp antag	Akt phos inh	gsp ag
O=C1c2ccccc2NC(c2ccc(Cl)cc2Cl)N1O (stereo unspecified)	-9	-3%	-9%	-132%*	-47%
Cc1cc(C)cc(N2C(=O)C3C4C=CC(C4)C3C2=O)c1 (stereo unspecified)	-9	1%	-2%	-104%*	-14%
CCc1ccc2oc(-c3ccc(OC)cc3)cc(=Nc3cccc(C(=O)O)c3)c2c1	-33	1%	·	i	16%[15.4 µM]
N#Cc1c(NC(=O)c2ccccc2)sc2c1CCCCC2	-30	-2%	-6%	i	13%
C[C@H](N)C(=O)N[C@@H](C)C(=O)NC1[C@H]2CN(c3nc4c(cc3F)c(=O)c(C(=O)O)cn4-c3ccc(F)cc3F)C[C@@H]12 (stereo partly specified)	-5	·	·	·	·
COc1ccc(N(CC(=O)NCCOc2ccccc2)S(=O)(=O)c2ccc(C)cc2)cc1	-62*	-2%	-14%	i	14%
Cc1cccc(C)c1NC(=O)CCCSc1nnc(-c2ccco2)o1	-12	3%	16%	-111%*	6%
COc1cccc(CNC(=O)c2cc(-c3ccc(Cl)cc3)n[nH]2)c1	-16	-1%	·	·	·
NC(=O)NC1N=C([O][Al])NC1=O (stereo unspecified)	5	·	·	·	·
CN1CCN(CCCN2c3ccccc3Sc3ccc(C(F)(F)F)cc32)CC1	-65*!	3%	18%	i	?
COc1cc(S(=O)(=O)N2CCN(C)CC2)ccc1Cl	8	-1%	11%	i	-9%
O=C(Nc1cccc(Cl)c1)c1ccccc1	·	2%	3%	i	6%
CC(=O)Nc1ccc(C(=O)CSc2ncn(-c3ccccc3)n2)cc1	-10	3%	-31%	-120%*	-29%
CC(C)(C)c1nnc(N/N=C/c2cc(Br)ccc2O)n(N)c1=O	-88*	1%	28µM*	i	-6%
CCc1ccc(S(=O)(=O)c2nnn3c2nc(NC2CCCC2)c2sccc23)cc1	-21	19%	·	·	·
O=C(Nc1cccn(Cc2c(Cl)cccc2Cl)c1=O)C1CC1	-8	-2%	-2%	i	1%[15.4 µM]
O=C(CCS(=O)(=O)c1nc(-c2cccs2)cc(C(F)(F)F)n1)Nc1cc(Br)ccc1O	-116*	6%	·	·	·
O=C1c2cc(S(=O)(=O)NCCO)ccc2-c2ccc(S(=O)(=O)NCCO)cc21	5	4%	8%	i	0%[15.4 µM]
Cc1ccc(/C=N/n2c(COc3ccccc3)n[nH]c2=S)cc1	-2	0%	-20%	i	23%
CCOc1cccc2cc(-c3nc4sc5c(c4c(=O)[nH]3)CCC(C)C5)c(=O)oc12 (stereo unspecified)	10	-1%	·	·	·
COc1ccc(C(C(=O)NC2CCCC2)N(C(=O)c2ccco2)c2ccc3c(c2)OCO3)cc1OC (stereo unspecified)	-29	-1%	-1%	-109%*	6%
COc1ccc2c(c1)CCc1c(C(=O)N3CCCc4ccccc43)noc1-2	-20	-1%	40µM*	·	-5%
O=C1CS(=O)(=O)C2(C(=O)N(Cc3ccccc3Cl)c3ccccc32)N1c1ccc(F)cc1 (stereo unspecified)	·	1%	·	·	·
CCOc1cc(CNCc2ccccc2)ccc1OCc1ccc(Cl)cc1	-96*	-3%	6%	i	-54%
O=C(Nc1ccc(Cl)cc1)c1cncs1	3	0%	50µM*	i	6%[15.4 µM]
SMILES	RXFP1 antagonist	RXFP1 agonist	gsp antag	Akt phos inh	gsp ag
Cc1ccc(C)c(N2CCN(C(=O)C(C)n3c(C)c4cnn(-c5ccccc5)c(=O)c4c3C)CC2)c1 (stereo unspecified)	·	0%	·	·	·
S=c1nc[nH]c2c1[nH]c1ccccc12	19	7.1µM*	55%	i	13µM*
N#Cc1c(C(F)(F)F)cc(-c2ccccc2Cl)[nH]c1=O	-110*	3%	28µM*	i	15%
CCN(CC)CCCN1C(=O)C(O)=C(C(=O)c2cc3ccccc3o2)C1c1ccccn1 (stereo unspecified)	1	?	11%	-95%*	?
CC1=C(C)/C(=N\OS(=O)(=O)c2ccccc2)C=CC1=O	-114*	-3%	?	i	4%
CCCC(=O)N(C1CC(C)C(C#N)(C#N)C1(C#N)C#N)N(C)C (stereo unspecified)	-85*	0%	-3%	i	6%[15.4 µM]
COc1ccc(CCn2c(=O)c3cccnc3n(CC(=O)Nc3ccc(C)c(F)c3)c2=O)cc1OC	·	4%	·	·	·
COc1ccc(OC)c(-c2cc(C3CCN(c4cc(Cl)nc(N)n4)CC3)[nH]n2)c1	-26	0%	35µM*	i	-65%
COc1ccccc1NC(=O)CSc1nnc(Cc2cccn2C)n1CCc1ccccc1	20	3%	3%	-83%*	-2%
CCCCN(CC)c1nc(-c2ccccc2F)nc2ccccc12	-31	1%	·	·	·
Cc1ccc(NC(=O)/C(=C\c2ccc([N+](=O)[O-])cc2)NC(=O)c2ccccc2)cc1	-8	-1%	0%	i	-5%
CCN(CC)C(=O)C1CCCN(C/C=C/c2ccccc2)C1 (stereo unspecified)	-6	2%	8%	-105%*	5%
O=C(Nc1ccc(F)cc1F)c1ccc2nc(N3CCOCC3)sc2c1	·	21%	-4%	i	-27%
CCOC(=O)C1CCCN(Cc2nc(N)nc(Nc3ccccc3)n2)C1 (stereo unspecified)	-6	3%	11%	-96%*	-45%
Cc1[nH][nH]c(=O)c1C(c1ccc(-c2cccc(C(=O)O)c2)o1)c1c(C)[nH][nH]c1=O	6	4%	-2%	i	-6%
O=C(CN1CCN(Cc2ccccc2)CC1)Nc1ccc([N+](=O)[O-])cc1C(=O)Nc1ccccc1F	-28	0%	?	i	-16%
COc1ccc(/C=C/C(=O)Nc2sc3c(c2C(N)=O)CCC(C)C3)cc1OC (stereo unspecified)	·	-1%	·	·	·
CNc1ccc(/C=C(\C#N)C(=O)Nc2ccccn2)cc1[N+](=O)[O-]	19	18µM*	6%	i	56%[15.4 µM]
Cc1cc(=O)n2[nH]c(SCc3ccccc3)nc2n1	0	0%	-2%	i	0%
CC(C)(C)c1cc(NCCCn2ccnc2)n2ncc(-c3ccc(Cl)cc3)c2n1	18	7%	10%	i	?
CCCCN(CC)C(=O)c1cc2c(=O)n3ccccc3nc2n1C	23	1%	·	·	·
Cc1ccc(C)c(CSc2cn(CC(=O)N3CCCCCC3)c3ccccc23)c1	-5	-2%	·	·	·
CCS(=O)(=O)Nc1ccc(C2=NN(C(=O)c3ccco3)C(c3cccc(F)c3)C2)cc1 (stereo unspecified)	-20	0%	22µM*	i	-17%
CCc1ccc(NC(=O)CSC2=Nc3ccccc3C3=NC(CCC(=O)NCCc4ccccc4)C(=O)N23)cc1 (stereo unspecified)	-21	10%	·	·	·
CC(C)(C)OC(=O)NCCCCCNC(=O)c1nc[nH]c1C(=O)NCc1ccc(CNC(=O)OC(C)(C)C)cc1	·	·	40µM*	i	·
COc1ccc(N2CCN(c3ncnc4c3[nH]c3ccccc34)CC2)cc1	?	3%	16µM*	·	14%
COc1cc(C(=O)NCC(=O)N2CCN(S(=O)(=O)c3ccccc3)CC2)cc(OC)c1OC	-64*	0%	-9%	i	-6%[15.4 µM]
